Sfp PPTase inh – qHTS Assay for Inhibitors of Bacillus subtilis Sfp phosphopantetheinyl transferase (PPTase); 4'-phosphopantetheinyl transferase ffp (Bacillus subtilis), Q9F4F7; Biochemical Sfp PPTase activity, qHTS; Potency, µM, for inactives: largest response in the series, negative = inhibition, usual class: inhibitors; 310,000 tested, 3.5% active; AID 1490, 2009;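 note: the enzyme is Sfp with the accession as filed and its product quenches rhodamine fluorescence; 0% = enzyme reaction without inhibitor and -100% = no enzyme wells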
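Sfp 15 nM + cpd, 15 min RT; start w/ rhodamine-CoA 5 uM, BHQ-2-YbbR 12.5 uM (final); 50 mM Hepes pH 7.6, 10 mM MgCl2, 0.01% NP-40, 0.01% BSA; read 525/598 nm at 0 and 30 min.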
VDR inhibitor – Inhibitors of the vitamin D receptor (VDR): qHTS. Vitamin D3 receptor (Homo sapiens), P11473. VDR-SRC2-3 peptide fluorescence polarization, 2 h. Potency, µM, inactives show max response, negative = inhibition, usual class: inhibitors. 400,000 tested, 0.93% active. AID 504847, 2011
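After 23 nl compound addition and a short centrifugation, plates sat for 2 hours at ambient temperature; polarization of fluorescence then indicated loss of VDR binding to peptide SRC2-3.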
PLK1 PBD block – qHTS for Inhibitors of PLK1-PDB (polo-like kinase 1 - polo-box domain): Primary Screen; 360,000 tested, 2.8% active; Potency, µM, for inactives: max response, negative = inhibition, usual class: inhibitors; Plk1 PBD binding of FITC phosphopeptide, fluorescence polarization; Serine/threonine-protein kinase PLK1 (Homo sapiens), P53350; note: series mostly up to about 57 µM; nearly all actives have a fitted effect of over 65% in size
Target sequence (P53350 whole entry, looked up, the tested form may be a part): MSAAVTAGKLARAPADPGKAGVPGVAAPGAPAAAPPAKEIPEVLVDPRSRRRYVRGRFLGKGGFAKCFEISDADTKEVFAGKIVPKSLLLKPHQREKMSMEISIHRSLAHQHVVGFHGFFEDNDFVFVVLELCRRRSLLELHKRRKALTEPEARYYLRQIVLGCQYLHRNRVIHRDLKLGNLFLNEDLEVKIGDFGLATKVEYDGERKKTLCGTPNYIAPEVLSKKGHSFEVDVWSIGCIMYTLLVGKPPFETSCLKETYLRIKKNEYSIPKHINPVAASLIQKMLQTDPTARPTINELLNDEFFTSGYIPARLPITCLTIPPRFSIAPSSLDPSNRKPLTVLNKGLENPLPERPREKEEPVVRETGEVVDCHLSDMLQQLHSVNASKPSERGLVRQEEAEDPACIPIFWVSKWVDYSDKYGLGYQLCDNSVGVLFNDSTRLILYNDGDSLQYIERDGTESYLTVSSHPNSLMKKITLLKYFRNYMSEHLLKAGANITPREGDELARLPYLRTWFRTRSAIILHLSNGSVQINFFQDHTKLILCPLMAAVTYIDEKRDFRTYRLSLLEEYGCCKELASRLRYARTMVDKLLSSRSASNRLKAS
ALOX12 inh – Primary qHTS assay for inhibitors of human arachidonate 12S-lipoxygenase (ALOX12): Round 2; Polyunsaturated fatty acid lipoxygenase ALOX12 (Homo sapiens), P18054; purified 12hLO, xylenol orange hydroperoxide absorbance; Potency, µM (doses to about 108 µM), without a hit: at the highest dose activity change, negative = inhibition, hits mostly inhibitors; 580,000 tested, 1.1% active; AID 1671190, 2021
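Purified human 12hLO (150 nM final) in 25 mM Hepes, 0.01% Triton X-100, pH 7.0 was preincubated 15 min at room temperature with compound. Then 40 uM arachidonic acid was added, 30 min. Hydroperoxide was read by Fe-XO absorbance ratio 573/405 nm.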
Active calls of the source: *; ? = inconclusive; / = no result shown; ! = not active in a repeat. An excerpt weighted towards active compounds, which were near 4.2% of everything screened. Calls come from the whole dose curve; as a rule, active = well fitted curve in the direction sought with a large enough effect; inconclusive = small, poorly fitted or top-dose-only effect, or another doubt; inactive = no such curve, though single readings can be large; an effect the other way counts as inactive or inconclusive. Unless noted, % is set by controls: 0 for no effect and ±100 for the full control effect; potency is the fitted concentration of half-maximal effect.

SMILES	Sfp PPTase inh	VDR inhibitor	PLK1 PBD block	ALOX12 inh
CC(=O)Nc1sc(/C(C#N)=C/c2ccc(Cl)c(Cl)c2)nc1-c1ccc(C)cc1	16µM*	50%	27%	-17%
O=C1OC(c2ccc(O)cc2)(c2ccccc2O)c2ccccc21 (stereo not given)	/	9%	-6%	?
COCCN=C1Sc2nc3c(C)cccc3cc2CN1Cc1ccco1	20µM*	89µM*	?	32µM*
c1ccc2oc(-c3nn4c(Cn5cnc6ccccc65)nnc4s3)cc2c1	/	-18%	?	37%
O=Cc1ccc(-c2cccs2)s1	/	-19%	-20%	-18%
O=C(Nc1nc(N2C(=O)c3ccccc3C2=O)n(-c2ccccc2)n1)c1ccccc1	0.89µM*	-2%	-9%	-16%
O=C(/C=C/c1ccco1)NC(=S)Nc1cccc([N+](=O)[O-])c1	32µM*	-14%	-24%	40µM*
Cc1cc(NC(=O)CSCC(=O)Nc2nc3ccccc3[nH]2)no1	/	-8%	-6%	2%
Cc1ccc(S(=O)(=O)N2CCC[C@H]2C(=O)OCC(=O)c2ccc3c(c2)NC(=O)CO3)cc1	4%	?	27µM*	-1%
COc1cc(O)c2c(c1)oc(=O)c1c3cc(O)c(O)cc3oc21	10µM*	?	/	/
CSc1nc(N(CCO)CCO)c2sc3nc(-c4ccco4)c4c(c3c2n1)CCC4	18µM*	-11%	?	?
COc1ccc(/C=N/N2CCN(C)CC2)cc1O	?	-22%	-10%	?
CCCC(=O)NC(=S)Nc1cccc(NC(=O)c2ccccc2Cl)c1	-1%	-14%	-3%	-27%
Cc1[nH]c2ccccc2c1CC(=O)O	8%	10%	-5%	-22%
C(=N\Nc1ccccn1)/c1ccc(N2CCOCC2)cc1	40µM*	-24%	-18%	-3%
COC(=O)C1=C(C)Nc2nc3ccccc3n2C1c1cc(OC)c(OC)c(OC)c1 (stereo not given)	4%	-4%	4%	124%
CCOC(=O)[C@]12CCCC=C1N(Cc1cccc3ccccc13)C(=O)[C@H](CC(=O)N1CCN(C(=O)c3ccco3)CC1)C2	/	/	0%	-4%
COc1ccc(C2CC(=O)C3=C(C2)OC(N)=C(C#N)C3c2ccc(C)cc2)cc1 (stereo not given)	/	/	/	-72%
O=C(NN1CCOCC1)c1cccc2ccccc12	9%	?	30µM*	3%
CCOCCCNS(=O)(=O)c1ccc(NC(=O)c2ccc(OC)c([N+](=O)[O-])c2)cc1	17%	?	3.4µM*	-6%
Nc1nc(=S)c2ncn(C3CCCC3)c2[nH]1	13µM*	-20%	-11%	?
CCOc1ccc(C2CC(=O)NC3=C2C(=O)CC(C)(C)C3)cc1 (stereo not given)	/	/	/	3%
CCN(C(=O)c1cc2sc3ccccc3c2s1)c1ccccc1	/	/	/	7.9µM*
CC(C)Oc1ccc(C(=O)N2CCC(c3nc4ccccc4o3)CC2)cc1	/	-3%	/	12%
CC(=O)N1[C@H](C)C=C[C@]1(Cc1ccccc1)C(=O)NCc1ccc(C)o1	22µM*	/	/	/
SMILES	Sfp PPTase inh	VDR inhibitor	PLK1 PBD block	ALOX12 inh
O=C(CCNc1n[nH]c(=O)[nH]c1=O)N/N=C/c1ccc(Cl)cc1	14%	6%	-1%	10%
CC1=CC(C)(C)NC(=S)N1c1cccc2cc(S(=O)(=O)O)ccc12	20µM*	-25%	27µM*	?
CSc1nc(=NC(C)=O)ss1	4.5µM*	?	7.9µM*	?
CN(C)/C=N/C(=S)Nc1cc(Cl)cc(Cl)c1	-2%	-7%	-12%	?
CSc1nc(SCCO)c2sc3nc(-c4ccco4)c4c(c3c2n1)CC(C)(C)OC4	20µM*	-13%	-20%	-39%
CCCCNC(=O)CSc1nc2cc3c(cc2c(=O)n1Cc1ccc(C(=O)NCCc2ccc(OC)c(OC)c2)cc1)OCO3	/	15%	/	-16%
CCNc1nc(SC(C)C(=O)Nc2ccccc2)nc(N2CCOCC2)n1 (stereo not given)	-6%	-7%	4%	-14%
CC(NC(=O)c1ccc(Cl)s1)C1CCCO1 (stereo not given)	-13%	14%	0%	16%
O=C(CNC(=O)c1ccc(Br)cc1)OCC(=O)c1ccccc1	8%	-7%	3%	2%
COc1ccc(S(=O)(=O)/N=C2/NC(=O)/C(=C\c3cc(OC)c(OC)cc3[N+](=O)[O-])S2)cc1	20%	-15%	-27%	?
CCc1ccc(Sc2cc(C(=O)NCCN3CCOCC3)c3ccccc3n2)cc1	-2%	18%	-8%	-29%
CO/N=C(/C(=O)N[C@H]1C(=O)N2C(C(=O)O)=C(COC(C)=O)CSC12)c1csc(N)n1 (stereo not given in full)	-32%	?	/	/
COc1ccc(-c2cc(C(=O)Nc3cc(C)on3)no2)cc1OC	9%	-2%	-4%	4%
COc1cc(/C=N/NC(=O)c2cccc3ccccc23)cc(OC)c1O	-11%	-12%	-8%	?
Cn1c(=O)c(C(=O)N2CCc3ccccc32)cc2cccnc21	/	4%	0%	-19%
COc1ccc(N/C=C2\C(=O)CCc3c2oc2cc(Cl)c(O)c(Cl)c32)cc1	-18%	-17%	-9%	6.3µM*
CC(C)(C)N(CC#CCC(O)(c1ccccc1)c1ccccc1)CCO	40µM*	-19%	-2%	7.9µM*
Cc1ccc2cccc(NC(=O)c3cccc4c(Cl)cccc34)c2n1	/	2%	/	-26%
CCOc1ccc(C(=O)N2CCC3(CC2)NC(=O)N(c2ccc(F)cc2)N3)cc1	/	/	/	2.2µM*
O=C(Nc1cccc(F)c1)c1cc(-c2ccc[nH]2)n[nH]1	/	/	/	20µM*
O=C(Nc1ccccc1C(F)(F)F)c1c(F)cccc1Cl	13%	-17%	30µM*	-8%
Cc1ccc(NC(=O)CSc2nccn(-c3ccc4c(c3)OCCO4)c2=O)cc1	/	-15%	-30%	-21%
CC1CCN(c2ccccc2NC(=S)NC(=O)C(C)(C)C)CC1	4%	17%	-3%	40µM*
Cc1ccc(-c2nn(-c3cccc(F)c3)cc2CN(Cc2nccn2C)C(C)C)o1	40µM*	14%	-12%	?
COc1ccc(C(=O)CSc2nnc(-c3cccnc3)n2Cc2ccco2)cc1	0%	14%	-13%	?
Cc1ccc(N(CC(=O)NCc2ccc(F)cc2)C(=O)c2ccco2)cc1C	8%	-10%	-3%	?
Cc1cccc(CS(=O)(=O)Cc2ccc(C(=O)NCCc3ccccc3)o2)c1	14%	-18%	27µM*	1%
